# Screening results from PubChem.
# Cav3 T inh = blocks human Cav3.2 T-type calcium channel | O95180 | Cav3.2-expressing cells, Fluo-4 calcium fluorescence FDSS; stronger effect = lower value | B-score at 10 µM | actives 4% (n = 100,000) | AID 449739;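 active means single-dose well whose peak fluorescence ratio is a statistical outlier from its plate by either plate-standardised score or position-corrected B-score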
# PostGolgi ctrl = growth of the yeast control strain, post-Golgi counter-screen. efflux-deficient yeast background strain, growth absorbance A615, 16 h. inhibition, % at 10 µM. actives 5% (n = 98,000). AID 738
# TNAP act DEA = human TNAP activation, intermediate phosphate acceptor. purified TNAP, CDP-star luminescence, 100 mM DEA, 30 min; stronger effect = higher value; scale: 0 levamisole-inhibited, 1 vehicle-only enzyme. P05186. activation factor at 20 µM. 64,000 tested, under 10 active;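 active means activation factor of at least 2 at 20 µM, relative to controls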
# PostGolgi yeast = growth inhibition of a yeast mutant, post-Golgi transport screen; actives 0.9% (n = 98,000); post-Golgi transport phenotypic cell assay; inhibition, % at 10 µM;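 further: yeast cells grown in 1536-well plates; yeast grown about 18 h at 30C before absorbance read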
# Smad3 FoxH1 inh = inhibitors of human Smad3 transcription factor binding | inhibition, % at 25 µM | AID 630 | TR-FRET Smad3/Dy647-FoxH1 peptide binding, europium anti-His | actives 0.29% (n = 88,000) | P84022;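 active means compounds that reduce the energy-transfer binding signal between the protein and its labelled peptide by more than half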;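 further: 0% = Smad3 plus labelled peptide maximal FRET and 100% = peptide-only background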
# DAT uptake mod = changed human dopamine transporter uptake under cocaine IC80 | Q01959 | LLC-PK1 hDAT cells, [14C]-dopamine uptake with cocaine IC80; actives deviate in either direction | B-score at 10 µM | actives 1.3% (n = 110,000) | AID 449768;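 active means Z score or B-score, a plate-position-corrected score, falls beyond the plate's 99.7% confidence bounds, in either direction; inactive means both scores lie inside the 99.7% bounds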;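 further: scored against the spread of the other compound wells on the same plate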
# Target sequence (Q01959 whole entry, looked up): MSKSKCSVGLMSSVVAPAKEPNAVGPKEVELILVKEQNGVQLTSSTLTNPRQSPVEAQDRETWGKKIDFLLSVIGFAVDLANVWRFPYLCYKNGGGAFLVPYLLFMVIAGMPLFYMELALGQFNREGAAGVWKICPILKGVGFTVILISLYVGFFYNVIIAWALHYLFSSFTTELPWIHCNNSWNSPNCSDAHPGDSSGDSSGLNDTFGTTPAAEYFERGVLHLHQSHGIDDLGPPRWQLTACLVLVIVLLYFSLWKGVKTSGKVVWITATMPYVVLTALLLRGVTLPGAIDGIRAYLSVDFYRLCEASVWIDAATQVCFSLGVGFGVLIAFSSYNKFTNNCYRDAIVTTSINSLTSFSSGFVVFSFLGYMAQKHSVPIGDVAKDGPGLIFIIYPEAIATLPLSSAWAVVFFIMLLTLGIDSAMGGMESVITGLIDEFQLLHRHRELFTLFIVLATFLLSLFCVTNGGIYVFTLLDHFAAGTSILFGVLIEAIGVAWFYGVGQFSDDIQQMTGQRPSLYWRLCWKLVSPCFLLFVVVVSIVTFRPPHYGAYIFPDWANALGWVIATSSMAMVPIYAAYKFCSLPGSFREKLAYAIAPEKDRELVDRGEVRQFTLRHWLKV
# * marks the source's active call; other numbers are inactive results; x = not tested or not shown. Most compounds without a hit are left out; they make up all but 8.7% or so of the library. Unless noted, no stated cut-off is given here; in the data, active means inhibition above about 30%; inactive means the rest.
SMILES,Cav3 T inh,PostGolgi ctrl,TNAP act DEA,PostGolgi yeast,Smad3 FoxH1 inh,DAT uptake mod
CCOC(=O)c1cc(NC(=O)CSc2nnc(CN3CCOCC3)n2C)ccc1Cl,1.7,x,x,x,5,-8.9*
Nc1nonc1C(=O)NCCNCc1ccccc1OCc1ccccc1F,-6.1*,31*,0.9,-4,1,-0.022
COc1cc2c(cc1NC(=O)c1cccc(Br)c1)CCCC2,-0.35,18,x,-2,x,-0.0033
CC(C)Oc1ccc(CNC(=O)CC(c2ccccc2)c2cc(Cl)ccc2O)cc1 (configuration not stated),-3.5*,24,x,1,x,-0.052
COc1ccccc1-c1noc(-c2cccs2)n1,-0.95,32*,x,-2,2,-1.4
Cc1nc2sc(C(c3ccccc3)N3CC(C)OC(C)C3)c(O)n2n1 (configuration not stated),0.65,4,0.9,-2,-1,0.17
O=C(Nc1ccc2c(c1)OCO2)c1cnn2c(C(F)(F)F)cc(-c3ccco3)nc12,0.46,8,1,-6,3,-0.19
COc1ccc(C(=O)Nc2ccc(Cl)c(Cl)c2)c(OC)n1,-0.59,6,0.9,0,2,-0.14
COc1ccccc1CN(Cc1nc2ccccc2c(=O)[nH]1)C(=O)Nc1ccc(C)cc1,-4.3*,31*,x,4,1,-0.093
COc1ccccc1NCC(O)Cn1c2ccccc2c2ccccc21 (configuration not stated),-1.3,57*,x,13,14,2.1
Cc1ccccc1-n1c(Cn2c(=O)sc3ccccc32)nnc1SCC(N)=O,-0.22,20,0.8,3,6,x
CCOC(=O)C(C)Sc1nnc(-c2ccccc2O)n1Cc1ccccc1 (configuration not stated),-1.5,29,0.8,-20,-1,-0.25
CCOC(=O)C1CCN(S(=O)(=O)c2ccc3c4c(cccc24)C(=O)N3)CC1,0.58,6,1,-9,13,1
C[N+](C)(C)c1nc(N)nc2c1ncn2[C@H]1O[C@@H](CO)[C@H](O)[C@H]1O,x,x,x,x,-2,x
Cc1nc(CNS(=O)(=O)c2ccc3ccccc3c2)cs1,-1.1,12,0.9,3,9,0.45
COc1ccc(-c2cc3ccccc3n2CC(O)Cn2nc(C)cc2C)cc1 (configuration not stated),-6.4*,19,0.9,-6,0,0.29
CCOc1ccc(CC(=O)NNC(=S)Nc2ccccc2)cc1Br,-7.4*,-5,x,5,-22,2
O=C(OCc1nnc(-c2ccccc2)o1)c1ccco1,0.57,-1,0.9,0,-1,0.0028
Clc1ccc(/C=N/Nc2ncnc3ccccc23)cc1Cl,x,10,x,12,x,x
N#Cc1c(NC(=O)CN2CCOCC2)oc(-c2ccccc2)c1-c1ccccc1,-3.1,13,0.9,-5,0,-0.2
COc1ccc(CN(C(=O)CSc2nnc(-c3ccccc3C)o2)c2ccc(F)cc2)cc1,-4.7*,x,x,x,-3,-1
Oc1ccc(-c2nc3cnccn3c2Nc2ccc3c(c2)OCCO3)cc1,x,-2,0.9,-5,1,x
CC(C)(C)c1ccc(C(=O)NNc2cc(N3CCCCC3)nc(N3CCCCC3)n2)cc1,-8.3*,27,x,16,x,0.019
O=C1CC(c2ccccc2)Cc2nc(N3CCc4ccccc4C3)ncc21 (configuration not stated),-6.2*,46*,x,5,1,0.55
CC(=O)O/N=C(/C)c1ncc(C(F)(F)F)cc1N1CCOCC1,0.066,3,x,2,6,-2.1
SMILES,Cav3 T inh,PostGolgi ctrl,TNAP act DEA,PostGolgi yeast,Smad3 FoxH1 inh,DAT uptake mod
CS(=O)(=O)N1CCN(C(=O)NC23CC4CC(CC(C4)C2)C3)CC1,0.46,6,0.9,0,-3,-1
CCCN(CCC)C(=O)CC(c1ccc(F)cc1)c1ccco1 (configuration not stated),-2.1,15,0.9,1,3,-1
Cc1ccc2nc(N3CCN(S(=O)(=O)c4ccc(C)c(Cl)c4)CC3)c(C#N)cc2c1,-2.3,9,x,-4,-2,-0.16
CCNC(=O)C1CCCN1S(=O)(=O)c1ccc(C)cc1 (configuration not stated),1.2,x,x,x,5,-1.3
CCn1c(CC(C)C)n[nH]c1=S,0.44,-3,0.9,1,x,-1.5
CCOC(=O)C1/C(=N\O)CC(C)(O)C(C(=O)OCC)C1c1ccc(OC)c(OC)c1 (configuration not stated),0.53,10,0.9,7,-6,-0.15
Cc1cc(-n2c(C)cc(C(=O)CN3C(=O)NC4(CCCCC4)C3=O)c2C)no1,0.033,-1,0.9,-6,-4,0.033
COc1ccc(N/C=C(\C#N)c2nc3ccccc3n2C)c(OC)c1,-0.92,49*,1,24,-1,-1.1
CCc1ccccc1N(C)C(=O)CCc1nc(-c2ccc(C)cc2)no1,-5.5*,44*,0.9,-8,-3,-0.31
COc1ccc(C2CCCN2C(=O)c2cccs2)cc1 (configuration not stated),-0.33,4,1,-5,-1,-0.64
c1ccc(Nc2nc(-c3cccs3)cs2)nc1,-5*,31*,0.8,-8,x,2.2
O=c1cc(N2CCCCC2)c(-c2ccccc2)nn1Cc1ccc(Cl)cc1,-0.023,30,x,-2,x,0.79
Cc1ccc(NC(=O)CC(O)(C(F)(F)F)C(F)(F)F)c(Br)c1,-0.89,18,0.9,-5,2,-3*
CCOc1ccc2nc(Nc3nc4c(c(=O)[nH]3)CCC4)nc(C)c2c1,x,x,0.8,x,19,x
Cc1ccc(S(=O)(=O)N2CCN(C(=O)N3CCOCC3)C2C(C)C)cc1 (configuration not stated),-0.42,35*,1,4,3,-0.016
C=CCc1cc(OC)ccc1OCC(O)CN1CCN(c2ccc(OC)cc2)CC1 (configuration not stated),-1.4,45*,0.9,-6,10,0.15
CC(=O)OCC(=O)NCc1ccc2c(c1)OCO2,-0.61,30*,0.9,-6,-14,-1.3
C=CCNC(=O)c1sc(=S)n(-c2ccc(C(=O)OCC)cc2)c1N,0.45,-5,1,-3,4,0.28
COc1ccc([N+](=O)[O-])cc1NC1C2CC3CC(C2)CC1C3 (configuration not stated),-0.26,2,x,3,x,0.097
Cc1ccc(-c2ccc(/C=N/NC(=O)CN3CCCC3)o2)cc1Cl,0.78,19,x,1,x,0.1
COc1ccccc1-c1cc(C(=O)NCc2ccccc2)no1,-3.9,26,0.8,9,2,1.1
CCn1ncc(/C=C/C(=O)Nc2c(C)nn(Cc3ccc(Cl)cc3Cl)c2C)c1C,-1.5,1,x,-4,x,0.71
O=C(Oc1ccccc1)c1ccccc1OS(=O)(=O)c1ccccc1,-2.5,26,x,-7,x,0.82
O=c1c2ccccc2nc(SCc2nc3ccccc3s2)n1Cc1ccco1,-1.7,14,0.9,5,4,-0.49
Cc1c(CCO)c(=O)n(-c2ccccc2)n1S(=O)(=O)c1c(Cl)cc(Cl)cc1Cl,-5.5*,17,x,0,-8,0.2
COc1ccc(NC(=O)C23CC4CC(C2)CC(n2cnc(Br)n2)(C4)C3)cc1Cl,x,9,x,11,x,x
O=C(Nc1nc2ccccc2n1CCN1CCOCC1)c1cn(-c2ccccc2)nc1-c1ccccc1,x,9,1,1,4,x
O=C1c2ccsc2SCCN1Cc1ccc(Cl)cc1Cl,-4.6*,5,x,-8,1,0.24
O=C(Nc1ccc(Cl)c(Cl)c1)c1ccncc1,0.87,3,0.8,-2,-1,1.1
COc1cccc(/C=N/NC(=O)c2cc(C34CC5CC(CC(C5)C3)C4)[nH]n2)c1,-2.9,66*,x,-3,x,0.47
